# High-throughput results as filed in PubChem BioAssay.
# Rows were chosen to be rich in hits. Some 21% of all compounds tested hit in one or more screens of this group.
# CHX counter = Cycloheximide Counterscreen for Small Molecule Inhibitors of Shiga Toxin. cell reporter, cycloheximide protein synthesis inhibition counterscreen. max response, %. 300,000 compounds, 12% hits. AID 2314, 2010; in the data active = max response mostly above about 13%, no sharp cut-off; inactive = mostly below about 14%; also: read at 38.3 µM for the half of the compounds with a filed dose; 0% is about no effect
# Pf growth 96h = Primary qHTS for delayed death inhibitors of the malarial parasite plastid, 96 hour incubation; P. falciparum luciferase reporter growth, 96 h; Potency, µM (titrated, usually from 28.7 µM), inactives show at the highest dose activity change, negative = inhibition, most hits filed as inhibitors; 320,000 compounds, 6.9% hits; AID 504834, 2011; also: potency is read from the fitted curve at half-maximal effect; % is scaled to controls: 0 for no effect and ±100 for the full control effect
#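 P. falciparum expressing integrated firefly luciferase, in erythrocytes at 2% hematocrit, 0.05% parasitemia, incubated with compounds 96 h at 37 C, 5% CO2. Growth inhibition read as loss of luminescence; two-generation exposure targets delayed-death apicoplast inhibitors.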
# AMA1-RON2 inh = qHTS for Inhibitors of AMA1-RON; Towards Development of Antimalarial Drug Lead: Primary Screen; AlphaScreen AMA1-biotinylated RON2 peptide binding; 360,000 compounds, 0.2% hits; Potency, µM (titrated, usually from 58.2 µM), for the others: at the top dose activity change, negative = inhibition, actives largely listed as inhibitors; Plasmodium falciparum AMA1 (3D7) - RON2 peptide interaction; AID 720542, 2013;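 also: potency is read from the fitted curve at half-maximal effect; 0% = vehicle wells and -100% = peptide control; nearly all actives have a fitted effect of over 45% in size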
#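 AMA1 (3D7) with his tag at 25 nM final met compounds first, then biotinylated RON2 peptide at 25 nM; detection used donor plus acceptor beads, 10 µg/mL apiece, read by AlphaScreen after 30 min at room temperature.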
# Pf growth 48h = Primary qHTS for delayed death inhibitors of the malarial parasite plastid, 48 hour incubation. P. falciparum luciferase growth in erythrocytes, 48 h. 310,000 compounds, 5.9% hits. Potency, µM (highest dose often 28.7 µM), for the others: at the highest dose activity change, negative = inhibition, hits mostly inhibitors; also: potency is read from the fitted curve at half-maximal effect; % is scaled to controls: 0 for no effect and ±100 for the full control effect
#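 Luminescence readout; reporter = integrated firefly luciferase in P. falciparum. RBC culture at 2% hematocrit, 0.1% parasitemia final, 37 C/5% CO2; decreased signal taken as growth inhibition.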
# Shiga toxin inh = A qHTS for Small Molecule Inhibitors of Shiga Toxin. 290,000 compounds, 9.2% hits. Vero cells, Shiga toxin protein synthesis inhibition reporter. AID 2315, 2010. inhibition, % at 38.7 µM; in the data active = inhibition mostly above about 28%, no sharp cut-off; inactive = mostly below about 43%; also: 0% is about no effect
# HCV inhibitor = qHTS Assay for Inhibitors of Hepatitis C Virus (HCV) | AID 651820, 2012 | Potency, µM (top dose mostly 41.8 µM), without a hit: at the top dose activity change, negative = inhibition, usual class: inhibitors | 340,000 compounds, 3.4% hits | Huh7.5.1 HCVcc-Cre infection, luciferase reporter, 44 h; also: potency is read from the fitted curve at half-maximal effect; % is scaled to controls: 0 for no effect and ±100 for the full control effect
#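 Seed cells (1,000/well) for 4 h; treat with compound and infect with HCVcc-Cre, moi about 0.5. Incubate 44 h, then detect luciferase activity.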
# * hit, by the source's call; i = inactive; ? = inconclusive; nt = no result shown. Unless noted, calls follow the shape of the dose curve; as a rule, active = well fitted curve in the direction sought with a large enough effect; inconclusive = small, poorly fitted or top-dose-only effect, or another doubt; inactive = no such curve, though single readings can be large; an effect the other way counts as inactive or inconclusive.
SMILES,CHX counter,Pf growth 96h,AMA1-RON2 inh,Pf growth 48h,Shiga toxin inh,HCV inhibitor
COc1ccc(-n2nc([N+](=O)[O-])c(=NCc3ccc4c(c3)OCO4)n2O)cc1,55*,7.4µM*,-29%,243%,65*,?
O=C(c1ccccc1)N(Cc1cccs1)C1CCS(=O)(=O)C1 (configuration not stated),-2,0.37µM*,6%,43%,-13,18%
O=C(O)c1ccccc1N/C=C\[N+](=O)[O-],-5,?,17%,9%,29,8%
Cc1occc1-c1nnc(SCC(=O)NC2CCCCC2C)o1 (configuration not stated),nt,-3%,-29%,7%,nt,18%
COc1ccc(CNC(=O)c2cc3cccc(O)c3oc2=N)cc1,5,?,0%,?,38,11%
COc1ccccc1Cn1c(SCC(N)=O)nc2c(oc3ccccc32)c1=O,-2,-30%,5%,?,15,?
C/C(=N\NC(=O)c1nn(C)cc1Br)c1cccc(NC(=O)c2ccncc2)c1,50*,?,10%,16%,84*,18%
COCC(=O)N1CCC(Oc2ccc(C(=O)NCCc3ncccc3C)cc2)CC1,3,?,1%,32%,18,15%
O=C(CCc1c[nH]c2ccccc12)NCC1CCCO1 (configuration not stated),-2,32%,-6%,13%,27,-13%
CC(C)(CCl)C(=O)Nc1ccc(C(F)(F)F)cc1,28*,-5%,0%,-9%,26,5%
COc1ccc(-c2c(C3C4C=CCCC4(C)C(=O)N3Cc3ccccc3)ccc3ccccc23)cc1OC (configuration not stated),9,nt,nt,nt,10,nt
O=S(=O)(c1ccccc1)N1CCN(C(=S)NC2CCCC2)CC1,2,-22%,-19%,?,-7,8%
CCc1cccc(CC)c1NC(=O)CSc1nc2ccc(N3C(=O)C4C5C=CC(C5)C4C3=O)cc2s1 (configuration not stated),-4,nt,-9%,0%,-4,11µM*
CCCCNC(=O)c1nc(C2CCN(S(=O)(=O)c3ccc(C(F)(F)F)cc3)CC2)oc1-c1ccccc1,nt,nt,10%,nt,nt,nt
CC(NC(=O)c1ccc(OC2CCN(Cc3ccccn3)CC2)cc1)c1nccs1 (configuration not stated),7,13µM*,68%,-12%,-3,-4%
C/C(=N\NC(=O)c1ccncc1)c1cccs1,48*,?,22%,149%,63*,10%
COc1ccc(NC2CCCN(C(=O)CCc3ccncc3)C2)cc1OC (configuration not stated),45*,-23%,9%,0%,-12,13%
O=C1[C@H]2[C@@H](c3ccc(F)cc3)N3C(=O)N(c4cccc(Cl)c4)C(=O)[C@@]3(Cc3ccc(Cl)cc3)[C@H]2C(=O)N1C1CCCCC1,-2,5.2µM*,11%,4.7µM*,-3,18%
Cc1ccc(-c2nnn(Cc3nc4ccccc4s3)n2)cc1,16,40%,20%,11%,-3,17%
CCc1ccc2oc(=O)cc(CN3CCCCC3)c2c1,-3,5.2µM*,3%,12µM*,-8,-9%
CCOc1ccc(N2C(=O)C(c3ccccc3)=C(c3nc4ccccc4s3)C2NC(C)=O)cc1 (configuration not stated),2,?,-15%,nt,15,-23%
CC/C(=N/Nc1ccc(Cl)cc1)c1cnnc(SC)n1,6,?,9%,?,10,-20%
COC(=O)[C@]12CCCCC=C1N(CCc1ccc(OC)c(OC)c1)C(=O)[C@H](CC(=O)NCC1CCCCC1)C2,nt,nt,-9%,nt,nt,nt
COc1ccc(/C=C\C(=O)NCC(=O)N/N=C/c2cccc(OC)c2O)cc1,14,70%,103%,0%,12,-13%
O=[N+]([O-])c1nn(-c2ccc3c(c2)OCCO3)n(O)c1=Nc1ccc(Cl)cc1,34*,?,-11%,15%,117*,7.1µM*
SMILES,CHX counter,Pf growth 96h,AMA1-RON2 inh,Pf growth 48h,Shiga toxin inh,HCV inhibitor
CCc1cc(C(=O)NNC(=S)Nc2cccc(C)c2)cs1,28*,77%,76%,135%,66*,1%
COc1ccc(NC(=O)c2ccc(C)cc2)c(OC)c1,50*,173%,?,130%,96*,9%
CCN(CC)S(=O)(=O)c1cc(C(=O)N=c2sccn2C)ccc1OC,2,?,23%,23%,7,nt
COCCNC(=O)C1(C)CCCN(Cc2ccc(Oc3ccccc3)cc2)C1 (configuration not stated),nt,nt,4%,nt,nt,nt
NC1=NC(c2ccc(Cl)cc2)C(C(=O)c2ccccc2)N1 (configuration not stated),3,9%,4%,-13%,19,36%
Cc1ccc(C(=O)N2CCC3(CC2)Oc2ccc(F)cc2C(=O)C32CC(c3cccnc3)=NO2)s1 (configuration not stated),-4,13µM*,-13%,9.3µM*,-6,10%
O=C1C=CC(O)(c2cc(=O)c3c(O)cc(O)cc3o2)C=C1,45*,15µM*,9%,9.3µM*,93*,?
O=C(O)CSc1nc2c(c(C(F)(F)F)n1)CCc1ccccc1-2,-4,33%,-11%,11%,-6,-9%
O=C(c1ccc(Nc2nccc(-c3cc4ccccc4s3)n2)cc1)N1CCC(N2CCCC2)CC1,-18,nt,nt,nt,-16,nt
CC(Sc1nc(N2CCOCC2)c2c(c1C#N)CC(C)(C)OC2)C(=O)Nc1ccccc1 (configuration not stated),-1,nt,3%,13µM*,8,?
Cc1cc[n+](CC(=O)Nc2cc(C(F)(F)F)ccc2Cl)cc1,2,?,-4%,?,5,25%
O=C(c1cc(Cl)ccc1OCc1ccccc1)N1CCOCC1,20*,9%,-8%,31%,26,-4%
COc1ccccc1/C=N\Nc1ccccc1[N+](=O)[O-],49*,33%,?,167%,73*,-15%
CC1CN(CCOc2ccc(F)cc2)CC(C)O1 (configuration not stated),-3,-4%,20µM*,-9%,nt,4%
CCOC(=O)C1CCN(C(=O)/C=C/c2ccccc2)CC1,33,12%,0%,i,73*,15%
c1cncc(-c2nc(-c3cccs3)cs2)c1,44*,?,3%,43%,53,-10%
O=C(OCc1cc([N+](=O)[O-])cc2c1OCOC2)c1ccccn1,33*,48%,7%,8%,35,-16%
Cc1ccn(C(=O)c2ccc(NC(=O)C3CC3)cc2)n1,5,-1%,-1%,42%,9,22%
CCNC(=O)CC1C(=O)N(CC)C(=S)N1NC(=O)c1ccccc1 (configuration not stated),0,?,58%,-2%,2,14%
O=S(=O)(CC(CN1CCCCC1)N1CCCCC1)c1ccccc1 (configuration not stated),27*,?,-2%,-80%,54,?
CCOC(=O)c1[nH]c(C)c(C(=O)OCC(=O)NCc2ccc(OC)c(OC)c2)c1C,nt,?,15%,-10%,nt,?
Cc1cc(C)n(C(N)=NC(=O)c2ccccc2)n1,nt,nt,152%,nt,nt,nt
